Measured values as given in article PMC11006913.
Positions count from the first letter of the chain named.

How the values were obtained:
Assay in all cases: PBM; 200 nM protein, PBS
Conditions in all cases: dsDNA, one strand shown
NKX2-4 [1] = target: T1, NKX2-4 (Homo sapiens, UniProt Q9H2Z4 175-261, P217L)
T1 sequence: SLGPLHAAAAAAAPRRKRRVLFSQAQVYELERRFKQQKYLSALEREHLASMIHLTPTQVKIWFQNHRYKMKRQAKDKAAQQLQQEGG

NKX2-4 [2] = target: T2, NKX2-4 (Homo sapiens, UniProt Q9H2Z4 175-261, T231S)
T2 sequence: T1 sequence with L43P, T57S

NKX2-4 [3] = target: T3, NKX2-4 (Homo sapiens, UniProt Q9H2Z4 175-261)
T3 sequence: T1 sequence with L43P

NKX2-4 [4] = target: T4, NKX2-4 (Homo sapiens, UniProt Q9H2Z4 175-261, R246Q)
T4 sequence: T1 sequence with L43P, R72Q

| Sequence | binding signal (NKX2-4 [1]) | binding signal (NKX2-4 [2]) | binding signal (NKX2-4 [3]) | binding signal (NKX2-4 [4]) |
| --- | --- | --- | --- | --- |
| CACGGCTA | 9.31 upbm affinity estimate (log intensity, higher = more binding, comparable within an allelic series) | 9.28 upbm affinity estimate (log intensity, higher = more binding, comparable within an allelic series) | 9.21 upbm affinity estimate (log intensity, higher = more binding, comparable within an allelic series) | 9.29 upbm affinity estimate (log intensity, higher = more binding, comparable within an allelic series) |
| ATTCTTGA | 11.5 upbm affinity estimate (log intensity, higher = more binding, comparable within an allelic series) | 11.7 upbm affinity estimate (log intensity, higher = more binding, comparable within an allelic series) | 11.2 upbm affinity estimate (log intensity, higher = more binding, comparable within an allelic series) | 11.7 upbm affinity estimate (log intensity, higher = more binding, comparable within an allelic series) |
| GACACCGC | 9.33 upbm affinity estimate (log intensity, higher = more binding, comparable within an allelic series) | 9.29 upbm affinity estimate (log intensity, higher = more binding, comparable within an allelic series) | 9.43 upbm affinity estimate (log intensity, higher = more binding, comparable within an allelic series) | 9.52 upbm affinity estimate (log intensity, higher = more binding, comparable within an allelic series) |
| GTGGCCAC | 10.2 upbm affinity estimate (log intensity, higher = more binding, comparable within an allelic series) | 10.2 upbm affinity estimate (log intensity, higher = more binding, comparable within an allelic series) | 10.2 upbm affinity estimate (log intensity, higher = more binding, comparable within an allelic series) | 10.3 upbm affinity estimate (log intensity, higher = more binding, comparable within an allelic series) |
| GAGTGTCC | 11.9 upbm affinity estimate (log intensity, higher = more binding, comparable within an allelic series) | 12.2 upbm affinity estimate (log intensity, higher = more binding, comparable within an allelic series) | 11.8 upbm affinity estimate (log intensity, higher = more binding, comparable within an allelic series) | 12.2 upbm affinity estimate (log intensity, higher = more binding, comparable within an allelic series) |
| CCACTCCA | 12.5 upbm affinity estimate (log intensity, higher = more binding, comparable within an allelic series) | 12.8 upbm affinity estimate (log intensity, higher = more binding, comparable within an allelic series) | 12.3 upbm affinity estimate (log intensity, higher = more binding, comparable within an allelic series) | 12.9 upbm affinity estimate (log intensity, higher = more binding, comparable within an allelic series) |
| AAAATGCG | 9.82 upbm affinity estimate (log intensity, higher = more binding, comparable within an allelic series) | 9.83 upbm affinity estimate (log intensity, higher = more binding, comparable within an allelic series) | 9.74 upbm affinity estimate (log intensity, higher = more binding, comparable within an allelic series) | 9.92 upbm affinity estimate (log intensity, higher = more binding, comparable within an allelic series) |
| CACTCGAG | 12.4 upbm affinity estimate (log intensity, higher = more binding, comparable within an allelic series) | 12.8 upbm affinity estimate (log intensity, higher = more binding, comparable within an allelic series) | 12.4 upbm affinity estimate (log intensity, higher = more binding, comparable within an allelic series) | 13 upbm affinity estimate (log intensity, higher = more binding, comparable within an allelic series) |
| CGGCGTTA | 9.81 upbm affinity estimate (log intensity, higher = more binding, comparable within an allelic series) | 9.61 upbm affinity estimate (log intensity, higher = more binding, comparable within an allelic series) | 9.82 upbm affinity estimate (log intensity, higher = more binding, comparable within an allelic series) | 9.89 upbm affinity estimate (log intensity, higher = more binding, comparable within an allelic series) |
| AGTACTCA | 12.5 upbm affinity estimate (log intensity, higher = more binding, comparable within an allelic series) | 12.9 upbm affinity estimate (log intensity, higher = more binding, comparable within an allelic series) | 12.4 upbm affinity estimate (log intensity, higher = more binding, comparable within an allelic series) | 12.9 upbm affinity estimate (log intensity, higher = more binding, comparable within an allelic series) |
| ACCTGCAG | 9.74 upbm affinity estimate (log intensity, higher = more binding, comparable within an allelic series) | 9.82 upbm affinity estimate (log intensity, higher = more binding, comparable within an allelic series) | 9.68 upbm affinity estimate (log intensity, higher = more binding, comparable within an allelic series) | 9.76 upbm affinity estimate (log intensity, higher = more binding, comparable within an allelic series) |
| CTACTCAA | 12.1 upbm affinity estimate (log intensity, higher = more binding, comparable within an allelic series) | 12.5 upbm affinity estimate (log intensity, higher = more binding, comparable within an allelic series) | 12 upbm affinity estimate (log intensity, higher = more binding, comparable within an allelic series) | 12.4 upbm affinity estimate (log intensity, higher = more binding, comparable within an allelic series) |
| ATCGTGCC | 9.86 upbm affinity estimate (log intensity, higher = more binding, comparable within an allelic series) | 9.92 upbm affinity estimate (log intensity, higher = more binding, comparable within an allelic series) | 9.97 upbm affinity estimate (log intensity, higher = more binding, comparable within an allelic series) | 9.95 upbm affinity estimate (log intensity, higher = more binding, comparable within an allelic series) |
| CAAGCCAG | 9.67 upbm affinity estimate (log intensity, higher = more binding, comparable within an allelic series) | 9.62 upbm affinity estimate (log intensity, higher = more binding, comparable within an allelic series) | 9.56 upbm affinity estimate (log intensity, higher = more binding, comparable within an allelic series) | 9.73 upbm affinity estimate (log intensity, higher = more binding, comparable within an allelic series) |
| ACGAGTAT | 11.5 upbm affinity estimate (log intensity, higher = more binding, comparable within an allelic series) | 11.7 upbm affinity estimate (log intensity, higher = more binding, comparable within an allelic series) | 11.4 upbm affinity estimate (log intensity, higher = more binding, comparable within an allelic series) | 11.6 upbm affinity estimate (log intensity, higher = more binding, comparable within an allelic series) |
| AGTGGTTC | 11.8 upbm affinity estimate (log intensity, higher = more binding, comparable within an allelic series) | 12 upbm affinity estimate (log intensity, higher = more binding, comparable within an allelic series) | 11.8 upbm affinity estimate (log intensity, higher = more binding, comparable within an allelic series) | 12.1 upbm affinity estimate (log intensity, higher = more binding, comparable within an allelic series) |
| ATCACACC | 9.96 upbm affinity estimate (log intensity, higher = more binding, comparable within an allelic series) | 9.93 upbm affinity estimate (log intensity, higher = more binding, comparable within an allelic series) | 9.81 upbm affinity estimate (log intensity, higher = more binding, comparable within an allelic series) | 9.96 upbm affinity estimate (log intensity, higher = more binding, comparable within an allelic series) |
| CTACTTCA | 12.4 upbm affinity estimate (log intensity, higher = more binding, comparable within an allelic series) | 12.6 upbm affinity estimate (log intensity, higher = more binding, comparable within an allelic series) | 12.2 upbm affinity estimate (log intensity, higher = more binding, comparable within an allelic series) | 12.8 upbm affinity estimate (log intensity, higher = more binding, comparable within an allelic series) |
